Measurements from publication PMC4336329 (PLoS ONE, 2015).
The whole screen tested about 310,000 compounds, of which about 14,000 (4.5%) showed an effect of 50% or more. The effect is printed as a negative number. Shown is part of a subset that was picked to be rich in strong results.

Target: human ether-à-go-go-related gene (hERG) potassium channel (human, UniProt Q12809)
Assay: primary screen, population patch clamp on CHO cells stably expressing hERG; higher = less effect of the substance
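Also: peak tail current of the secondary pulse compared with the same well before compound.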

Chain of human ether-à-go-go-related gene (hERG) potassium channel (Q12809 whole entry, looked up): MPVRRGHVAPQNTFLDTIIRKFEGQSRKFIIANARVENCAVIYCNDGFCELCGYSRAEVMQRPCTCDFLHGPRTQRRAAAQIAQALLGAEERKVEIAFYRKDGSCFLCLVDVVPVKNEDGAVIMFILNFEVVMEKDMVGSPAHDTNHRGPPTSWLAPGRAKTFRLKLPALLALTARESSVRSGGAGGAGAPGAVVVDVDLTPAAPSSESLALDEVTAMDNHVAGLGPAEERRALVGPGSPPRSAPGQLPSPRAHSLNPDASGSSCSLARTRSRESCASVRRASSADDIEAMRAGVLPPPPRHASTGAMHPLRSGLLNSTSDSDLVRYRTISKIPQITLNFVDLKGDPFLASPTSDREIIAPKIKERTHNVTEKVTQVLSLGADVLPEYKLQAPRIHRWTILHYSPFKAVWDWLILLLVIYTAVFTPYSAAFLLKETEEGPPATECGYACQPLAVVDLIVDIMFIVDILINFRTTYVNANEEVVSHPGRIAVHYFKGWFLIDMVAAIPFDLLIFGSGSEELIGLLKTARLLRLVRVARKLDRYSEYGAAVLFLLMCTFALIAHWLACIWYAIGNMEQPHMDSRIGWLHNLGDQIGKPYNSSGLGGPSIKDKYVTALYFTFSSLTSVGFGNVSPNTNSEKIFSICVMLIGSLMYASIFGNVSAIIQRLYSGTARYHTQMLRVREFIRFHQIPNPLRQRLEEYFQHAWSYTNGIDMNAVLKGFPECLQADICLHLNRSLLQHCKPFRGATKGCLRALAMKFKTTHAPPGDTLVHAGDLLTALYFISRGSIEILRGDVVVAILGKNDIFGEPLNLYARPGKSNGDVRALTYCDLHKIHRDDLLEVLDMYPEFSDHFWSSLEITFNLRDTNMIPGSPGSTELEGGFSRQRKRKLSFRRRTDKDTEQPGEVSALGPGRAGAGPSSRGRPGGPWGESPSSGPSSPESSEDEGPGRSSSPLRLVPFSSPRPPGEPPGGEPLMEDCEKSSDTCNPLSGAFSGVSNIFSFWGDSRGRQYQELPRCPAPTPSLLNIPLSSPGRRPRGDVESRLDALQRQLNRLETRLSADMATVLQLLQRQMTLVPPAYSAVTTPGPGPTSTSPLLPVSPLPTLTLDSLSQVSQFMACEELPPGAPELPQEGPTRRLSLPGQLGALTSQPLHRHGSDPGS

| SMILES | hERG current change (%, negative = inhibition) at 10uM [%] |
| --- | --- |
| Cc1ccc(S(=O)(=O)NC(=O)N(C)C2CCCCC2)cc1 | 9.07 |
| Cc1ccc(C)c(Nc2ccc(C(=O)NCCc3ccccc3)cn2)c1 | -20.9 |
| CC1CC(C)CN(C(=O)COC(=O)c2ccc3c(c2)C(=O)N(Cc2ccco2)C3=O)C1 (stereo not shown) | -68.7 |
| OC(CN1CCCCC1)Cn1c2ccccc2c2ccccc21 (stereo not shown) | 3.16 |
| Cc1cccc(-c2nc(CS(=O)CC(=O)NCC3CCCO3)c(C)o2)c1 (stereo not shown) | -5.24 |
| Br.Cc1nc(C)c(-c2csc(Nc3cccc(O)c3)n2)s1 | 6.25 |
| Cc1cccc(N2C(=O)C(CC(=O)Nc3cccc(F)c3)N(CCc3ccncc3)C2=O)c1 (stereo not shown) | -43.6 |
| CC1(C)Cc2c(cnn2-c2ccc(F)cc2)C(NC(=O)c2ccoc2)C1 (stereo not shown) | -89.1 |
| CCOc1ccccc1NC(=O)COC(=O)c1ccccc1SCC(=O)N1CCCC1 | 1.65 |
| COc1ccc(OC)c(/C=C/C(=O)N(C)CC(=O)Nc2cc(C)ccc2C)c1 | -15.1 |
| O=C(Nc1ccc(N2CCCC2)c(Cl)c1)c1ccc(Br)o1 | -7.29 |
| CCc1ccc(N2CC(C(=O)OCC(=O)c3c(N)n(CC(C)C)c(=O)n(C)c3=O)CC2=O)cc1 (stereo not shown) | -7.72 |
| Cc1ccc(C(CNS(=O)(=O)c2ccccc2)N2CCN(C)CC2)cc1 (stereo not shown) | -53.6 |
| O=S(=O)(NCC(c1cccnc1)N1CCOCC1)c1cccs1 (stereo not shown) | -10.9 |
| CCC(C)(C)NC(=O)c1ccc(Sc2nncn2C)c([N+](=O)[O-])c1 | 3.37 |
| CCOC(=O)CSc1nnc2n1C(C)(C)Cc1ccccc1-2 | -4.66 |
| O=C(O)c1nc(-c2ccccc2)n(-c2ccccc2)n1 | 4.87 |
| COc1cc(OC)cc(C(=O)N[C@H](C(=O)NCc2ccccc2)C(C)C)c1 | 7.08 |
| N#Cc1nc(-c2ccco2)oc1NCc1ccc(F)cc1 | -4.84 |
| CCC(=O)OC1(Cc2ccc(CC)cc2)CC(C)N(C)CC1C.Cl (stereo not shown) | -59.4 |
| O=C(CN1C(=O)/C(=C/c2ccccc2)SC1=S)Nc1ncc(Cc2ccccc2)s1 | 7.31 |
| COC(=O)c1ccc(/C=N/NC(=O)c2cccc(F)c2)cc1 | 6.65 |
| CCOc1ccc(/C(CCC(=O)O)=N/NC(=S)NC(C)C)cc1 | 14.1 |

| SMILES | hERG current change (%, negative = inhibition) at 10uM [%] |
| --- | --- |
| Cc1ccc(Oc2nnc(-c3ccc(C)cc3)c3ccccc23)cc1 | 2.75 |
| CCN(Cc1ccc(C#CCCO)cc1)CC1CCCN(CCc2cccc(F)c2)C1 (stereo not shown) | -65.2 |
| CCc1ccc(-c2cn3c(n2)SCC3)cc1 | 4.12 |
| COc1cc(C(=O)Nc2ccc3c(c2)OCO3)ccc1-n1cnnn1 | -15.6 |
| O=C(NCCN1CCOCC1)c1ccc(CSc2nc3ccncc3n2Cc2ccc(F)cc2)cc1 | -8.35 |
| O=C(Cn1c(-c2ccccc2)noc1=O)Nc1ccc(N2CCCCCC2)cc1 | 6.95 |
| Fc1ccccc1-c1nnc2c3ccccc3nc(N3CCOCC3)n12 | -9.92 |
| CN(Cc1cnccn1)Cc1cn(Cc2ccccc2)nc1-c1ccc2c(c1)OCO2 | -23 |
| CN(C)CCCN(C(=O)c1ccc2c(c1)OCCO2)c1nc2ccc(Cl)cc2s1.Cl | -39.9 |
| COc1cc(NC(=O)c2ccc(NS(=O)(=O)c3c(C)noc3C)cc2)cc(OC)c1 | 1.03 |
| CCOC(=O)C1(Cc2ccc(Cl)cc2)CCN(C(C)Cc2ccc(O)c(OC)c2)CC1 (stereo not shown) | -70.8 |
| CC(C)(C)OC(=O)NC(CC(=O)OCc1ccccc1)C(=O)O (stereo not shown) | 10.1 |
| CCOc1ccc(NC(=S)N2CCCN(Cc3cccc(Cl)c3)C2)cc1 | -17.6 |
| CC(C)CN(C(=O)COC(=O)c1ccc(-c2ccccc2)cc1)C1CCS(=O)(=O)C1 (stereo not shown) | 17.5 |
| COc1ccccc1NC(=O)c1oc2ccc(C)cc2c1C | 14.1 |
| COc1cc(C(=O)NCCNc2nc3ccc(C)cc3cc2C#N)cc(OC)c1OC | -4.74 |
| COc1ccc(C(=O)C2CCCN(Cc3ccc4nonc4c3)C2)c(OC)c1 (stereo not shown) | -66.7 |
| Cc1cc(C)cc(C(=O)NC(CC(N)=O)c2ccc(NCC3CC3)c([N+](=O)[O-])c2)c1 (stereo not shown) | -30.4 |
| O=C(Nc1cccc(C(F)(F)F)c1)c1cc(S(=O)(=O)N2CCCCC2)ccc1N1CCOCC1 | -8.02 |
| COC(=O)CCCC1=CC2=C(c3ccccc3)C(=O)C(C)(OC(=O)C3CCCC3)C(=O)C2=CN1Cc1ccc(OC)cc1 (stereo not shown) | -4.26 |
| CC(C)Cn1c(SCC(=O)N2CCCCC2)nc2ccccc2c1=O | -24.7 |
| N#CC1=C(c2ccc(-c3ccccc3)cc2)COC1=O | -15.1 |
| O=C(NC(=S)Nc1ccc(CN2CCOCC2)cc1)c1ccc([N+](=O)[O-])cc1 | -13 |

| SMILES | hERG current change (%, negative = inhibition) at 10uM [%] |
| --- | --- |
| C/C(=N/NC(=O)c1ccc(Br)o1)c1ccncc1 | 7.82 |
| CC1CN(C(=O)c2ccccc2OCc2ccc(Cl)cc2Cl)CC(C)O1 (stereo not shown) | -37.7 |
| CCOc1ccc(CN(C)C(=O)c2ccc(NC(=O)CC3SC(N4CCCC4)=NC3=O)cc2)cc1 (stereo not shown) | 7.53 |
| CCOC(=O)N1CCN(Cc2nc3ccc([N+](=O)[O-])cc3c(=O)n2-c2ccc(OC)cc2OC)CC1 | -46.1 |
| CCC1CCCCN1CCCNC(=O)CS(=O)Cc1nc(-c2ccc(OC)c(OC)c2)oc1C (stereo not shown) | 5.21 |
| CCn1ccc(C(=O)NC2=NCCS2)n1 | -3.73 |
| Cc1cc(OCCCC(=O)NCCN2C(=O)S/C(=C\c3cccnc3)C2=O)ccc1Cl | -6.35 |
| O=C(c1ccco1)N1CCN(C(c2ccc(Cl)cc2)c2nnnn2Cc2ccccc2)CC1 (stereo not shown) | -68.2 |
| O=C(N/N=C/c1ccc(O)cc1O)C(=O)N/N=C/c1ccc(O)cc1O | 14.1 |
| O=C(O)C(=O)O.c1ccc(-c2cc(N3CCOCC3)nc3ccccc23)cc1 | -11.6 |
| COC(=O)c1ccc(NC(=O)CSc2nn3c(=O)c(C)nnc3s2)cc1 | 7.44 |
| CC(=O)NC1=C(Nc2ccc(N(C)C)cc2)C(=O)c2ccccc2C1=O | -9.79 |
| CCN(CCCNS(=O)(=O)c1cc(-c2cc(C)no2)ccc1C)Cc1ccccc1 | -61.3 |
| O=C(NC(=S)Nc1cccnc1Cl)c1ccc(Cl)cc1 | 15.5 |
| CC(C)=CC(=O)O[C@H]1[C@@H]2[C@H](C)C(=O)O[C@@H]2C[C@@H](C)[C@@H]2[C@@H](O)CC(=O)[C@]21C | 22.4 |
| Cc1csc(SCC(=O)Nc2cccc3nsnc23)n1 | -14.8 |
| CC(=O)N1CCN(c2ccc(S(C)(=O)=O)cc2[N+](=O)[O-])CC1 | -12.7 |
| O=C(CCOc1ccccc1)Nc1ccnn1C1CCN(Cc2ccc(F)cc2)CC1 | -59.1 |
| O=C(Nc1cccc(-c2cccc(Cl)c2)c1)C1CCN(Cc2ccccn2)CC1 | -77.8 |
| Cc1c(NC(=O)C(C)OC(=O)c2cc3c4ccccc4n(C)c3s2)c(=O)n(-c2ccccc2)n1C (stereo not shown) | -68.5 |
| Cc1nc(SCn2nnc3ccccc3c2=O)nc(C)c1C | -12.3 |
| CCOc1c(Cl)cc(/C=C/C(=O)N(CC)CC(=O)NCc2cccs2)cc1OC | -55.4 |
| COc1ccc(Nc2nc(N3CCCCC3)nc3ccccc23)c(OC)c1 | -62.9 |

| SMILES | hERG current change (%, negative = inhibition) at 10uM [%] |
| --- | --- |
| COc1ccccc1N1CCN(CCC(=O)Nc2ccc(F)cc2)CC1 | -19.3 |
| N#Cc1ccc(COc2ccc(CCO)cc2-n2nc3ccccc3n2)cc1 | -66.6 |
| Cc1cc(N2CCC(C(=O)NC3CCCCC3)CC2)nc(-c2ccccc2)n1 | -49.6 |
| COc1ccc(NS(=O)(=O)c2ccc(N3CCCC3)c(NC(=S)Nc3cccc(S(=O)(=O)N(C)C)c3)c2)cc1 | 18.1 |
| Cc1ccccc1S(=O)(=O)Cc1ccc(C(=O)NCCN(CC(C)C)CC(C)C)o1 | -43.6 |
| CS(=O)(=O)Nc1ccc(C(=O)N2CCN(c3ccccc3F)CC2)cc1 | -68.1 |
| CCCNC(=O)C(Cc1cccc(C#N)c1)NC(=O)c1cccc([N+](=O)[O-])c1 (stereo not shown) | -10.2 |
| CC(C)OCCCn1c(=N)c(S(=O)(=O)c2ccccc2)cc2c(=O)n3ccccc3nc21 | -43.6 |
| COc1ccc(C(CNC(=O)c2cccc(S(=O)(=O)NCc3ccccc3)c2)N(C)C)cc1 (stereo not shown) | -24.3 |
| O=C(O)C(=O)O.c1ccc(-c2ccccc2OCCCN2CCOCC2)cc1 | -37.1 |
| Cc1ccc2c(c1)NC(=O)C(CC(=O)NCCCN1CCCC1)O2 (stereo not shown) | 12.6 |
| C=CCn1c(SCc2c(F)cccc2Cl)nnc1-c1ccco1 | -19.3 |
| COc1ccc(CN2CCCCC2c2cccnc2)cc1C (stereo not shown) | 0.438 |
| CC1CCCC(N2CCN(C(=O)c3ccc(F)cc3)CC2)C1 (stereo not shown) | -44.1 |
| CN(c1ccc(C(=O)NCCSCc2c(F)cccc2Cl)cc1)S(C)(=O)=O | 1.6 |
| COc1ccc(-c2c(C)nn3c(N4CCCCCC4)cc(C)nc23)cc1OC | 7.94 |
| N=c1c(C(=O)NC2CCCC2)cc2c(=O)n3ccccc3nc2n1C1CCCCC1 | -79 |
| CCn1c(SCC(=O)Nc2nc3c(s2)CCCC3)nnc1-c1ccccc1 | -56.2 |
| COc1ccccc1CN1CC(C(=O)NCc2ccc(C)c(F)c2)CCC1=O (stereo not shown) | 0.721 |
| S=C(NC1CCCCC1)N1CCc2ccccc2C1 | -5.33 |
| CN1CCN(CC(=O)N/N=C\c2c[nH]c3ccccc23)CC1 | 16.2 |
| Cc1cc(C)nc(NS(=O)(=O)c2ccc(NC(=O)COc3ccccc3F)cc2)n1 | 4.9 |
